Compound activity deposited in PubChem by National Center for Advancing Translational Sciences (NCATS).
ERG-DNA inh: inhibitors of human ERG Ets domain-DNA interaction. 370,000 tested, 0.028% active. fluorescence polarization, His-ERG Ets domain / labelled DNA. P11308. Potency, µM (series often up to 76.9 µM), hits mostly inhibitors; active = well fitted inhibition curve with a large enough effect in the polarisation, with a control signal flat; inconclusive = small, poorly fitted or top-dose-only effect, or effect the other way, or a change in a side signal; inactive = no such curve, though single readings can be large or run the other way; the % refers to the polarisation;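 note: polarization taken with two DNA probes labelled with fluorescein and Texas red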
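His-tagged ERG Ets domain (1 uM in the protein solution; 300mM KCl, 50mM Tris-HCl, 1mM EDTA, 1mM DTT, pH 7.5) received compound, then a probe mix of 5 nM fluorescein-DNA and 100nM Texas-615-DNA. Fluorescence polarization was read for both dyes.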
p53 reactivation: mutant p53 re-activation in reporter cells. H1299 p53-A138V BP100-luciferase reporter, luminescence, 24 h. 320,000 tested, 0.063% active. Potency, µM (titrated, usually from 92.2 µM), usual class: activators; note: nearly all actives have a fitted effect of over 45% in size
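p53-null H1299 cells stably carrying temperature-sensitive p53-A138V and a BP100-luciferase reporter were pinned with compounds (4-point, 1:5 series) and held 24 hrs at 37 deg C. Luminescence was read 10 min after detection reagent.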
AT treatment: potential ataxia-telangiectasia treatments restoring KAP-1 phosphorylation | F2112 A-T fibroblasts, KAP-1 phosphorylation AlphaLISA; neocarzinostatin DNA damage 30 min before lysis | Potency, µM (titrated, usually from 57.5 µM), actives largely listed as activators | 320,000 tested, 0.19% active | AID 485349; note: nearly all actives have a fitted effect of over 45% in size
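ATM-like activity read as KAP-1 phosphorylation via AlphaLISA donor/acceptor antibody pairs after lysis and 6 hr at 25C. Cells were ATM-null patient fibroblasts (F2112, hTERT), dosed 60 min, then exposed to the DSB inducer NCS for 30 min.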
S-ASM inh: blocks human secretory acid sphingomyelinase. P17405. placental ASM, HMU-PC fluorogenic substrate, 60 min. Potency, µM (titrated, usually from 57.5 µM), most hits filed as inhibitors. 340,000 tested, 0.006% active. AID 504937
Target sequence (P17405 47-631 limits assumed): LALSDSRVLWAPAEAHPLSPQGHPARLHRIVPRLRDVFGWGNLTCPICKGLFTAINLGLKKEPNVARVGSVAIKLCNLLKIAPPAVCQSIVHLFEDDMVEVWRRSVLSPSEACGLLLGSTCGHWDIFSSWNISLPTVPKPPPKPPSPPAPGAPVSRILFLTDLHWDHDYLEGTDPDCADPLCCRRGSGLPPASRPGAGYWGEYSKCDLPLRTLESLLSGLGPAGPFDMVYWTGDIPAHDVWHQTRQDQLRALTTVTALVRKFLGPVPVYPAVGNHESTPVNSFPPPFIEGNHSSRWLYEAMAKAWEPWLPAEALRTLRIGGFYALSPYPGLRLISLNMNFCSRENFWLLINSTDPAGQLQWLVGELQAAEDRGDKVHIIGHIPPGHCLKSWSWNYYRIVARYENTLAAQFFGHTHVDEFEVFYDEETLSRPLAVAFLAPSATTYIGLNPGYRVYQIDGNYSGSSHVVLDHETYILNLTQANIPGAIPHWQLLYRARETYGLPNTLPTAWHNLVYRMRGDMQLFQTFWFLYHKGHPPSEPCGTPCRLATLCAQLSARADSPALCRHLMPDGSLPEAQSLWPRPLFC
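Human placenta-derived ASM enzyme was preincubated with compound for 10 minutes at room temperature, then given fluorogenic substrate HMU-PC0 (9 uM final) for 60 minutes at 37 °C; a pH 10 stop preceded fluorescence reading at Ex 386/Em 447 nm.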
GCN5L2 inh-1: blocks human GCN5L2 histone acetyltransferase | Q92830 | 390,000 tested, 0.21% active | GCN5L2 HAT assay, ThioGlo1 CoA-SH fluorescence | Potency, µM (top dose mostly 58.9 µM), hits mostly inhibitors | AID 504327
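Fluorescence readout, Ex340nm/Em540nm: ThioGlo1 (50uM final) reacts with free CoA thiol released as 20nM GCN5L2 acetylates H3(1-25) peptide (75uM) using acetyl-CoA (70uM). Compound and enzyme sat 15 min beforehand; 20 min room-temperature reaction.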
Tb PFK inh-1: T. brucei PFK enzyme inhibition | O15648 | T. brucei PFK, ADP-Glo luminescence | Potency, µM (highest dose often 57.5 µM), most hits filed as inhibitors | 330,000 tested, 0.17% active | AID 485367; note: nearly all actives have a fitted effect of over 60% in size
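Activity is normalized to no-enzyme wells (full inhibition) and 1.25 nM enzyme wells (no inhibition). Reaction: 0.5 mM F6P, 0.1 mM ATP, 45 min RT, ADP-Glo luminescence; concentration-response curves fitted and classed by quality.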
Tb PFK KinaseGlo: Tb phosphofructokinase inhibition, orthogonal luminescence; shares compounds with Tb PFK inh-1; Tb PFK enzyme, ATP depletion, Kinase-Glo Plus luminescence; Potency, µM (top dose mostly 57.5 µM); 1,100 tested, 47% active; calls by dose curve; note: nearly all actives have a fitted effect of over 60% in size
Tb PFK inh-2: T. brucei PFK enzyme inhibition, hit validation. shares compounds with Tb PFK inh-1. purified T. brucei PFK, ADP-Glo luminescence, 45 min. Potency, µM (series often up to 57.5 µM), actives largely listed as inhibitors. 1,100 tested, 41% active; note: nearly all actives have a fitted effect of over 60% in size
GCN5L2 inh-2: confirmation of human GCN5L2 histone acetyltransferase inhibitors; 140 tested, 70% active; shares compounds with GCN5L2 inh-1; Potency, µM, hits mostly inhibitors; GCN5L2 HAT, ThioGlo1 CoA fluorescence, 20 min; AID 588347
A number is an active result; – = inactive; ? = inconclusive; · = no result given; [ ] = remark or other dose. This is a sample that favours compounds with a hit; in the whole collection about 0.55% have one here. Unless noted, calls come from the whole dose curve; as a rule, active = well fitted curve in the direction sought with a large enough effect; inconclusive = small, poorly fitted or top-dose-only effect, or another doubt; inactive = no such curve, though single readings can be large; an effect the other way counts as inactive or inconclusive.

SMILES | ERG-DNA inh | p53 reactivation | AT treatment | S-ASM inh | GCN5L2 inh-1 | Tb PFK inh-1 | Tb PFK KinaseGlo | Tb PFK inh-2 | others
COCCCNC(=O)c1cc(=O)n(Cc2ccc(Cl)cc2)c2ccccc12 | – | – | – | – | – | 11µM | 24µM | ?
Cc1nnc(NCCc2ccccc2)[nH]c1=O | – | – | – | – | – | ? | 24µM | 27µM
CC(=O)Nc1ccc(C2CN(C)CC2C(=O)c2ccc(Cl)cc2)cc1 (configuration not stated) | – | – | – | – | – | – | · | ·
Cc1cc(OC(=O)N(C)C)nn1C(=O)N(C)C | · | · | · | · | – | · | · | ·
CCCCCCCCCc1ccc(O)cc1 | · | · | · | · | – | · | · | ·
O=C1c2ccccc2-c2cc3ccccc3cc21 | – | · | · | – | · | · | · | ·
O=C(COc1ccc(Cl)cc1Cl)Nc1ccc(S(=O)(=O)NC2=NCCCCC2)cc1 | – | – | – | – | – | 15.1µM | ? | 30.1µM
COc1ccc(-n2c(C)nc3cc(C(=O)N4CCC5(CC4)OCCO5)ccc32)cc1 | – | – | – | – | – | – | · | ·
Clc1ccccc1N1CCN(Cc2ccc3c(c2)OCO3)CC1 | – | · | – | – | – | – | · | ·
CNC(C)[C@H](O)c1ccccc1 (some centres not stated) | · | · | · | · | – | · | · | ·
O=C(/C=C/c1ccccc1)Nc1cccc(S(=O)(=O)Nc2ccccc2F)c1 | – | – | – | – | ? | 6.75µM | 4.26µM | 6.01µM | GCN5L2 inh-2=?
O=C(COC(=O)c1ccc(Cl)c(S(=O)(=O)N2CCOCC2)c1)Nc1ccc2[nH]c(=O)[nH]c2c1 | – | – | – | – | – | ? | ? | ?
CC(Cc1cccc(C(F)(F)F)c1)NCCCc1ccccc1 (configuration not stated) | · | · | · | · | – | · | · | ·
CC(C)[C@@H]1NC(=O)c2cc([N+](=O)[O-])cc(I)c2NCCCC[C@@H](C(=O)NC(CC(=O)O)C(N)=O)NC(=O)[C@H](CO)NC1=O (some centres not stated) | · | – | – | · | – | ? | · | ·
CC(C)(C)c1ccc(C(=O)NC(=S)Nn2cnnc2)cc1 | – | ? | – | – | – | – | · | ·
CC(=O)NC1=NC(=O)/C(=C/c2cc(C)n(-c3cccc(C(=O)O)c3)c2C)S1 | – | – | – | – | – | ? | ? | ?
Cc1ccc(/C=c2\sc3nc(-c4ccco4)nn3c2=O)o1 | – | – | – | – | – | 21.3µM | ? | ?
COC(=O)[C@@]1(O)C[C@@H]2O[C@@]1(C)n1c3ccccc3c3c4c(c5c6ccccc6n2c5c31)C(=O)NC4 | · | · | · | · | – | · | · | ·
CC(C)(C)OC(=O)N1CC[C@H]1COc1cnc[c]([Sn]([CH3])([CH3])[CH3])c1 | · | · | · | · | –[12.7 µM] | · | · | ·
CC(=O)n1cc(C(C[N+](=O)[O-])SCCN)c2ccccc21 (configuration not stated) | – | – | – | – | 25.1µM | ? | – | ? | GCN5L2 inh-2=36.3
Cc1nc(SCC(=O)c2ccc(F)cc2)n[nH]1 | – | – | · | – | 22.4µM | 21.3µM | ? | ? | GCN5L2 inh-2=?
Cc1ccc(N(C)C(=O)Oc2cccc3cccnc23)cc1 | – | – | – | – | – | – | · | ·
Clc1ccccc1-c1cncnc1NCCc1cnc[nH]1 | · | · | · | · | – | · | · | ·
COc1ccc(-c2cc(=NCC(=O)O)c3ccccc3o2)cc1 | – | – | – | – | ? | – | · | · | GCN5L2 inh-2=32.4
O=C(c1cc(-c2ccccc2)nc2ccccc12)N1CCC2(CC1)OCCO2 | – | – | – | – | – | – | · | ·
SMILES | ERG-DNA inh | p53 reactivation | AT treatment | S-ASM inh | GCN5L2 inh-1 | Tb PFK inh-1 | Tb PFK KinaseGlo | Tb PFK inh-2 | others
Cc1ccc(CN2C(=O)N/C(=C\c3cccn3-c3cccc(C(=O)O)c3)C2=O)cc1 | – | – | – | – | ? | ? | ? | ?
Cc1c(NS(=O)(=O)c2ccccc2)ccc([N+](=O)[O-])c1Cl | – | · | · | – | · | · | · | ·
CCCCn1c(=O)c(C(=O)NCc2ccc(Cl)cc2)c(O)c2ccccc21 | – | ? | – | – | – | – | · | ·
COC(=O)c1sc(NC(=O)c2cc(-c3ccccc3)nc3ccccc23)c(C#N)c1C | – | – | – | – | ? | 6.7µM | 8.5µM | 15µM
CSS(=O)(=O)c1cccc2cccnc12 | – | – | – | – | 8.91µM | 16.9µM | 21.3µM | 30.1µM | GCN5L2 inh-2=5.76
Clc1ccc(CN2C3=NCCCN3c3ccccc32)cc1 | – | – | – | – | – | 15.1µM | 23.9µM | 30.1µM
COc1cc(C)c(NC(=O)C(=S)NCCc2ccccc2)cc1C | – | – | – | – | – | ? | 23.9µM | ?
C[C@H](NC(=O)[C@@H](N)Cc1ccc(O)cc1)C(=O)N[C@@H](Cc1ccccc1)C(=O)N[C@@H](Cc1ccccc1)C(N)=O | · | · | · | · | – | · | · | ·
NC(N)=NOCCC(N)C(=O)O (configuration not stated) | · | · | · | · | – | · | · | ·
Cc1nc2cc(NC(=O)COc3ccc(C#N)cc3)ccc2n1-c1ccccc1 | – | – | – | – | – | 21.3µM | ? | ?
CN1C2CCC1CC(OC(c1ccc(F)cc1)c1ccc(F)cc1)C2 (configuration not stated) | · | · | · | · | – | · | · | ·
O=C(O)CCCNc1ccc(S(=O)(=O)Nc2ccccc2C(=O)O)cc1C(=O)O | – | – | – | – | – | ? | – | ?
CC(=O)NS(=O)(=O)c1ccc(NC(=O)CSc2ccc(Cl)cc2)cc1 | – | – | – | – | – | 30.1µM | 13.5µM | 30.1µM
Clc1ccc(CSc2nnc([C@@H]3CCCN3)o2)cc1Cl | – | – | – | – | – | 30µM | 12µM | 27µM
O=[N+]([O-])c1cc2c(cc1Br)CCN2 | – | – | – | – | – | 3.4µM | 4.3µM | 6µM
O=C1C(SCCO)=C(SCCO)C(=O)c2ccccc21 | 13µM | – | – | – | – | 9.5µM | 0.6µM | ?
O=C(O)c1cccc(-n2cccc2/C=N/O)c1 | – | – | – | – | – | 21.3µM | ? | ?
O=c1[nH]c(O)c(N=Nc2cccc(S(=O)(=O)N3CCOCC3)c2)c(=O)[nH]1 | – | – | – | – | – | – | · | ·
